Pf growth 48h = inhibits P. falciparum growth in the first generation, 48 h; 310,000 tested, 5.9% active; Potency, µM (top dose mostly 28.7 µM), without a hit: at the top dose activity change, negative = inhibition, actives largely listed as inhibitors; P. falciparum luciferase growth in erythrocytes, 48 h; note: % is set by controls: 0 for no effect and ±100 for the full control effect
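Luciferase-expressing parasites in RBCs, 2% Hct / 0.1% parasitemia final; RPMI 1640 + 0.5% Albumax; 37 C, 5% CO2, one generation; luminescence read-out, lower signal = inhibition.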
NS1 inh = inhibitors of influenza NS1 protein function; AID 2326; Potency, µM (titrated, usually from 46.1 µM), for inactives: at the highest dose activity, positive = more growth; 270,000 tested, 0.4% active; calls by dose curve; note: actives are rising curves; nearly all actives have a fitted effect of over 50% in size
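A cell-based growth assay was used: compounds that relieve NS1-induced slow growth of budding yeast raise OD600. Assay medium was yeast nitrogen base with ammonium sulphate and -URA supplement, pH 6.0, with 2% galactose.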
Sm TGR block = blocks Schistosoma mansoni thioredoxin glutathione reductase; Q962Y6; purified TGR, DTNB reduction, TNB absorbance 405 nm; Potency, µM (series often up to 114 µM), without a hit: top-dose activity change, negative = inhibition, most hits filed as inhibitors; 360,000 tested, 3% active; note: % is set by controls: 0 for no effect and ±100 for the full control effect; nearly all actives have a fitted effect of over 60% in size
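Kinetic colorimetric format: TGR-catalysed, NADPH-driven DTNB reduction monitored via TNB absorbance. Enzyme dispensed at 20 nM; compound exposure 15 min at room temperature before reaction start.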
AMA1 RON2 block = AMA1-RON2 (P. falciparum) interaction inhibition | AlphaScreen AMA1-biotinylated RON2 peptide binding | Potency, µM (series often up to 58.2 µM), for the others: at the highest dose activity change, negative = inhibition, usual class: inhibitors | 360,000 tested, 0.2% active;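 note: 0% = vehicle wells and -100% = peptide control; nearly all actives have a fitted effect of over 45% in size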
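AMA1 (3D7) with his tag at 25 nM final met compounds first, then biotinylated RON2 peptide at 25 nM; detection used donor plus acceptor beads, 10 µg/mL apiece, read by AlphaScreen after 30 min at room temperature.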
Pf growth 96h = P. falciparum growth inhibition at 96 hour, primary screen for plastid delayed-death inhibitors; P. falciparum luciferase reporter growth, 96 h; Potency, µM (doses to about 28.7 µM), for the others: top-dose activity change, negative = inhibition, most hits filed as inhibitors; 320,000 tested, 6.9% active; AID 504834; note: % is set by controls: 0 for no effect and ±100 for the full control effect
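Luminescence readout: decreased luciferase signal marks inhibited growth of reporter-expressing P. falciparum in infected red cells (2% hematocrit, 0.05% parasitemia final), exposed to compound two generations (96 h, 37 C, 5% CO2).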
Starred values were filed as active, the others as inactive; ? = inconclusive; . = no result given; [ ] = another dose, or the depositor's remark. In the library only some 11% were active in any assay of this set; here they are far more common. Unless noted, calls come from the whole dose curve; as a rule, active = well fitted curve in the direction sought with a large enough effect; inconclusive = small, poorly fitted or top-dose-only effect, or another doubt; inactive = no such curve, though single readings can be large; an effect the other way counts as inactive or inconclusive. Potency is the fitted concentration of half-maximal effect.

SMILES	Pf growth 48h	NS1 inh	Sm TGR block	AMA1 RON2 block	Pf growth 96h
Cc1cccnc1NC(=O)c1ccc(Cl)c(S(=O)(=O)N2CCCCCC2)c1	?	-29%	3%	93%	?
CN1CC2=Cc3ccccc3OC23Oc2ccccc2C=C3C1	9.3µM*	-11%	-16%	-8%	12µM*
Cc1ccc(C(=O)NCCSc2ccc(Cl)cc2)cc1[N+](=O)[O-]	13µM*	?	2%	-3%	4.1µM*
CCCCCCCNC(=O)C1(CC2CC(c3cccc(Br)c3)=NO2)CCN(C(=O)c2ccccc2)CC1 (stereo not given)	13µM*	.	4%	-13%	?
O=C(NCCc1ccccc1)c1ccc(Cl)c(S(=O)(=O)N2CCOCC2)c1	?	12%	-21%	0%	10µM*
CCOC(=O)C1CCN(C(=O)COc2ccc(N(C)S(=O)(=O)c3ccc(C)cc3)cc2)CC1	0%	-2%	0%	0%	17%
Cc1cccc(Cn2c(N(C)Cc3ccccc3)nc3c2c(=O)[nH]c(=O)n3C)c1	12µM*	-83%	0%	-18%	13µM*
CC(=O)Nc1ccc(S(=O)(=O)NCCN2CCNC2=O)cc1Cl	?	2%	-7%	4%	7.4µM*
OCCC1CN(Cc2cc(F)ccc2F)CCN1CCCc1ccccc1 (stereo not given)	?	-4%	-4%	2%	13µM*
COc1ccc(NC(=O)Cn2cc(C(=O)c3ccccc3OC)c(=O)c3ccc(C)nc32)cc1OC	.	.	-7%	.	.
COc1ccc2[nH]c(=O)c(CN(Cc3ccco3)C(c3nnnn3Cc3ccccc3)C(C)C)cc2c1 (stereo not given)	.	24%	-32%	-11%	3.3µM*
CCOc1ccc(-n2nc(C(=O)N3CCOCC3)c3ccccc3c2=O)cc1	.	5%	.	.	.
COc1ccc(C(=O)NCCS(=O)(=O)N2CCC3(CC2)OCCO3)cc1	40%	.	-4%	5%	71%
Cc1cccc(N(CC(=O)Nc2ccccc2F)S(C)(=O)=O)c1	.	2%	-1%	14%	5.2µM*
O=C(/C=C/c1ccc2ccccc2n1)c1cc(Br)ccc1O	?	9%	32µM*	-3%	?
CC(=O)c1ccc(-n2c(SCC(=O)c3c[nH]c4ccccc34)nc3ccccc3c2=O)cc1	12µM*	?	?	-10%	?
CCOC(=O)[C@H]1[C@H]2COc3ccc(Br)cc3[C@@H]2N2C(=O)c3cc(F)c(F)cc3NC(=O)[C@@]12C	17µM*	.	6%	12%	?
Cc1nc(N2CCN(C(=O)c3ccco3)CC2)c(C#N)c2c1CCCC2	?	-1%	-12%	-2%	?
CCOc1ccc(N(C(C)C(=O)NCc2ccco2)S(C)(=O)=O)cc1 (stereo not given)	.	-1%	45µM*	-2%	6%
COc1ccc(-c2cnnc(N/N=C/c3ccc(O)c(OC)c3)n2)cc1	-11%	-9%	-7%	-11%[2.32 µM]	5.2µM*
CCN(CC)S(=O)(=O)c1ccc(N2CCOCC2)c(NC(=O)c2ccc3c(c2)OCCO3)c1	?	.	-2%	-5%	?
CCc1c(C)nc2cc(-c3cc(OC)cc(OC)c3)nn2c1N1CCCC1	?	-56%	1%	-1%	.
CCCCN(CC)Cc1ccc(CNC(=O)Nc2ccccc2)o1	.	-5%	19%	0%	-18%
O=C(NCC1CCCCC1)c1ccc(Br)o1	8%	-39%	-2%	-4%	3%
O=C1c2ccccc2NC(c2cccc(F)c2)N1Cc1ccco1 (stereo not given)	-18%	-9%	?	0%	?
SMILES	Pf growth 48h	NS1 inh	Sm TGR block	AMA1 RON2 block	Pf growth 96h
CCN(CC)CC(=O)c1c(N)n(Cc2ccccc2)c(=O)n(C)c1=O	-4%	.	1%	-12%	19%
COCCOC(=O)c1c(NC(=O)CN2CCCc3ccccc32)sc(C(N)=O)c1C	?	4%	5%	11%	10µM*
CCOC(=O)C1=C(C)NC(C)=C(C(=O)OCC)C1C(=O)OCC(=O)N1CCc2ccccc21	10µM*	-6%	-6%	3%	.
NC(=O)c1ccc2nc(NC(=O)c3ccc(N)cc3)sc2c1	81%	.	-5%	11%	12µM*
CC1(C)CC(=O)C2=C(C1)N(c1cccc(O)c1)C1=C(C2)C(=O)CC(C)(C)C1	?	0%	32µM*	36%	?
Cc1ccc(C)c(-c2nnc(NC(=O)C3=COCCO3)o2)c1	-28%	.	2%	41%	-11%
CCCCN(CC)Cc1ccc(CNC(=S)Nc2cccc(F)c2)o1	?	.	40µM*	11%	131%
COc1ccc(CNC(=O)c2ccc(N(C)S(=O)(=O)c3ccc(C)cc3)cc2)cc1	?	-26%	9%	-2%	0%
CCC(NC(=O)CCc1ccccc1)c1ccccc1 (stereo not given)	1%	2%	2%	2%	?
O=C1CC(N2CCOCC2)C(=O)N1c1ccc2c(c1)OCO2 (stereo not given)	10%	-22%	50µM*	2%	.
CCOc1ccc(-c2nnc3ccc(SCC(=O)NCc4ccco4)nn23)cc1	30%	-30%	15%	-5%	91%
CCCCn1c(N)c(N(C)C(=O)c2cccc(-n3cnnn3)c2)c(=O)[nH]c1=O	.	.	.	-1%	.
COC(=O)C1=NN(c2ccccc2)C2(S1)S/C(=C\c1ccccc1)C(=O)N2c1ccccc1 (stereo not given)	13µM*	2%	-3%	-21%	.
COC(=O)C1=C(C)NC(C)=C(C(=O)OC)C1c1cc2cc(C)ccc2[nH]c1=O	2%	2%	?	4%	-16%
COc1ccc(C)cc1NC(=O)N1CCC(CN2CCC(C)CC2)CC1	.	.	5%	.	.
O=C(NCc1ccc(CNC(=O)c2ccco2)cc1)c1ccco1	-3%	7%	3%	-8%	12µM*
Cc1ccccc1N1C(=O)C(Cc2ccc(F)cc2)S/C1=C(\C#N)C(N)=O (stereo not given)	-2%	9%	-3%	-6%	1%
Clc1ccc(-c2nnn3c2nc(N2CCCCC2)c2ccccc23)cc1	.	.	-2%	.	.
Cc1ccc(-c2ccc(CCC(=O)O)n2-c2cccc(C)c2C)cc1	.	.	22µM*	.	.
COC(=O)c1cccc(NC2=NS(=O)(=O)c3ccccc32)c1	.	.	4%	.	.
COCCN1CCN(Cc2cn(C)nc2-c2cccc(Cl)c2)CC1	4%	0%	-4%	2%	?

Bioassay records: PubChem BioAssay, National Center for Advancing Translational Sciences (NCATS)
